# Molecular target: AMP-activated protein kinase, AMPK (Homo sapiens) (UniProt P54646+O43741+P54619+Q9UGJ0+Q9Y478+Q13131+Q9UGI9)
# Test: AMP-dependent Kinase enzyme assay. An in vitro enzyme assay that detects ADP turnover that is directly proportional to AMPK activity. This uses naive AMPK that is activated during the assay with MK-8722
# Format: functional
# Set-up: scale not given: direction of the effect not stated beside the values
# Conditions: 30 µM
row,SMILES,Percent Effect
1,Cc1ccc(C(=O)NC2CCCN(C)C2)c(=O)[nH]1 (centres undefined),-3.1%
2,COCCOc1cccc(CNCc2ccc(-n3cncn3)nc2)c1,3.28%
3,CCCOc1ccccc1CCCNc1ncnc2oc(C)nc12,2.11%
4,CCOc1cccc(C(C(=O)O)N(C)Cc2cc(C)no2)c1 (centres undefined),7.67%
5,Cc1ccc(-c2noc(C3CCN3C(=O)c3c(C)noc3C)n2)s1 (centres undefined),5.86%
6,COCC1(C(=O)N[C@H]2CN(c3nnc(C)s3)C[C@@H]2C2CC2)CCC1,9.28%
7,CNc1nc(C(=O)N2CCCn3nc(C(=O)N4CCCC4)cc3C2)cs1,10.6%
8,COc1ccccc1CNC(=O)C(C)N1CC(n2cc(C)cn2)C1 (centres undefined),3.01%
9,COc1cccc(CNC(=O)C(C)N2CC(n3nc(C)cc3C)C2)c1 (centres undefined),0.116%
10,CNc1cc2c(nn1)CCN(C(=O)c1ccc(-n3cccn3)nc1)C2,-15.7%
11,O=C(CNC(=O)c1ccccc1F)NCc1ccccn1,0.147%
12,Cc1nc2c(c(NCCNC(=O)C(C)C)n1)Cc1ccccc1OC2,3.56%
13,O=C(COc1ccc(-n2cccn2)nn1)N1CCCC1,3.54%
14,CCn1ccnc1CNCc1ccc(C)cc1OC(C)(C)C,25.5%
15,O=C(NC1CCCC1)N1C[C@H]2CN(c3ccccn3)C[C@@]2(C(=O)O)C1,3.09%
16,CN(CCc1ccccc1)Cc1c(C2CCNCC2)[nH]c2ncccc12,7.86%
17,Cc1cc(CC(=O)NC2CCCN(Cc3ccccc3)C2=O)n[nH]1 (centres undefined),9.56%
18,O=C(NCc1ccc(N2CCSCC2)cc1)NCc1cc[nH]n1,-0.457%
19,CCc1noc(C)c1C(=O)N1CCC2(CCCN(CC(C)(C)C)C2=O)C1 (centres undefined),7.67%

# — ChEMBL document CHEMBL3988442, “University of Dundee, Small-Polar-MMV Screening Library” (2021)
